We go through 27 compounds from PubChem BioAssay (Tox21).

Molecules are shown by their SMILES. Where “and” joins values, the source holds several entries; their conditions need not be identical. Equal entries are not always repeated. Results filed as inconclusive are left out. Some structures have more than one record in an assay (separate samples or runs), and their calls can disagree. Calls of active or inactive are those of the source. Unless noted, the call rests on the fitted dose curve.

A short description of assay [1]: qHTS assay to identify small molecule antagonists of the vitamin D receptor (VDR) signaling pathway - cell viability counter screen (AID 743225; active means well fitted curve in the direction sought with a large enough effect in the repeat runs; an effect the other way counts as inactive or inconclusive; further: nearly all actives have a fitted effect of over 50% in size; further: potency means the concentration at half of the fitted maximal effect). The procedure, abridged: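 HEK293T VDR-bla; cpd + 1a,25-(OH)2D3 3 nM final, 16 h 37C/5% CO2; B/G FRET substrate 2 h RT; then CellTiter-Glo 30 min RT, luminescence.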
A short description of assay [2]: qHTS assay to identify small molecule agonists of the NFkB signaling pathway (AID 1159509; active means well fitted curve in the direction sought with a large enough effect in the signal ratio in the repeat runs, not every such curve was filed as active; the % refers to the signal ratio; further: series mostly up to about 61 µM). In a few lines:
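Pathway activation was measured in ME-180 cells stably expressing beta-lactamase under NF-kB response element control. Substrate cleavage was read as the 460/530 nm emission shift after 5 hr compound incubation.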

Assay [3] is described as follows: qHTS assay to identify small molecule agonists of the NFkB signaling pathway - cell viability counter screen (AID 1159515). Further: nearly all actives have a fitted effect of over 55% in size. Further: potency means the concentration at half of the fitted maximal effect. In a few lines: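 Read by CellTiter-Glo luminescence (30 min, room temperature) in the wells also used for the beta-lactamase FRET read. ME-180 NFkB-bla cells at 2,000 per well were plated overnight, then exposed to compound for 5 hr at 37 C.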

The nature of assay [4]: qHTS assay to identify small molecule antagonists of the retinoid-related orphan receptor gamma (ROR-gamma) signaling pathway - cell viability counter screen (AID 1159520; active means well fitted curve in the direction sought with a large enough effect in the repeat runs; an effect the other way counts as inactive or inconclusive; further: nearly all actives have a fitted effect of over 50% in size; further: potency means the concentration at half of the fitted maximal effect). The procedure, abridged:
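Tet-on ROR gamma CHO cells were given compounds for 2 hr, then doxycycline hyclate at 1 uM final, and incubated 16 hr at 37 C. Viability was measured as ATP content by CellTiter-Glo luminescence.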
For orientation: Quantitative high-throughput screening tests each substance at several concentrations.

The target of assay [5] is Nuclear receptor ROR-gamma (Homo sapiens) (UniProt P51449). In words: qHTS assay to identify small molecule antagonists of the retinoid-related orphan receptor gamma (ROR-gamma) signaling pathway (AID 1159521; active means well fitted curve in the direction sought with a large enough effect in the repeat runs; an effect the other way counts as inactive or inconclusive; further: nearly all actives have a fitted effect of over 50% in size; further: potency means the concentration at half of the fitted maximal effect). The procedure, abridged:
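Cells were plated, rested 4 h at 37 C, exposed to compounds for 2 h, then given 1 uM final doxycycline hyclate to induce RORγ expression. After 16 h, ONE-Glo luminescence from the ROR response element reporter was measured.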

The nature of assay [6]: qHTS assay to identify small molecule agonists of the AP-1 signaling pathway - cell viability counter screen (AID 1159525). Further: nearly all actives have a fitted effect of over 55% in size. Further: potency means the concentration at half of the fitted maximal effect. The procedure, abridged:
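Same-well cytotoxicity counter screen of the Tox21 10K library in ME-180 cells. The readout is ATP-dependent luminescence after 5 h compound treatment. Data are normalised to DMSO and tetra n-octyl ammonium bromide controls.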

The nature of assay [7]: qHTS assay to identify small molecule agonists of the AP-1 signaling pathway (AID 1159526).
The target in assay [8] is Retinoic acid receptor RXR-alpha (Homo sapiens) (UniProt P19793). Put plainly: qHTS assay to identify small molecule agonists of the RXR signaling pathway (AID 1159527). Further: nearly all actives have a fitted effect of over 35% in size. In a few lines:
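Cells plated at 2,000/well, rested 5 hr at 37 C, pin-dosed with DMSO compound solutions, incubated 16 hr, then loaded with B/G FRET substrate for 2 hr at RT before dual-emission fluorescence reading.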

A short description of assay [9]: qHTS assay to identify small molecule agonists of the endoplasmic reticulum stress response signaling pathway (AID 1159516; active means well fitted activation curve with a large enough effect in the signal ratio in the repeat runs, not every such curve was filed as active; the % refers to the signal ratio). The procedure, abridged:
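Ratiometric FRET readout (405 nm excitation; 460 and 530 nm emission) of a beta-lactamase gene driven by the ER stress response element, after 2 hr substrate loading. HeLa ESRE-bla cells were seeded overnight and treated with compounds for only 5 hr at 37 C.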

Assay [10] is described as follows: qHTS assay to identify small molecule agonists of the endoplasmic reticulum stress response signaling pathway - cell viability counter screen (AID 1159517). Further: nearly all actives have a fitted effect of over 50% in size. Further: potency means the concentration at half of the fitted maximal effect. The procedure, abridged: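 In parallel with the ESRE reporter read, cytotoxicity was scored by CellTiter-Glo luminescence (30 min, room temperature) on HeLa ESRE-bla cells dosed for 5 hr.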

Chain of Retinoic acid receptor RXR-alpha (Homo sapiens) (P19793 whole entry, looked up): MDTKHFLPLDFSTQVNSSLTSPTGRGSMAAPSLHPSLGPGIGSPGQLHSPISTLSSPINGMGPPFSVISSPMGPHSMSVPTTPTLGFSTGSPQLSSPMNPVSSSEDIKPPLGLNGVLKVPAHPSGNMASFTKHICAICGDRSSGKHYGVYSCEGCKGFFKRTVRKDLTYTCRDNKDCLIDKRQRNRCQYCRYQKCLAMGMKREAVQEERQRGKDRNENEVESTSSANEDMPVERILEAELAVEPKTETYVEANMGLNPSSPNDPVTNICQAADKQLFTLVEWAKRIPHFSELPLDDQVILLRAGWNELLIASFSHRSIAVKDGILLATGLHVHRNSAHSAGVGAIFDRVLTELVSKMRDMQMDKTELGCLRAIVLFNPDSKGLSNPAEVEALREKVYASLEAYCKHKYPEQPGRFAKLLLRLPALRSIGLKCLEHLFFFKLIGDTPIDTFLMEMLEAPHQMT

For `CCCCN(CC)c1c([N+](=O)[O-])cc(C(F)(F)F)cc1[N+](=O)[O-]`, the Potency result in assay [1], in assay [3], in assay [4], in [5], in assay [6] and in [8] was “inactive” throughout. The compound was classed as inactive in [2] and in assay [7].

Consider `Nn1cnnc1`, for which the Potency result in [1], in assay [3], in [4], in [5], in assay [6] and in [8] was “inactive” throughout. Besides, the result in [2], in assay [9] and in assay [7] was inactive.

Regarding `O=C(Nc1ccc(Br)cc1)c1cc(Br)cc(Br)c1O`, the Potency is 1.95 µM (active) in [1]; 13.8 µM (active) and 49 µM (active) in [3]; 8.68 µM (active) and 1.95 µM (active) and 5.35 µM (active) in assay [10]; 27.2 µM (active) and 17.2 µM (active) in assay [4]; 13.6 µM (active) and 10.9 µM (active) in assay [5]. The compound was called inactive in [2] and in [7]. Further, the Potency entry in [6] is “inactive”.

For `CC(C)NC(C)C`, the Potency result in [1], in assay [10], in assay [4], in assay [5], in [6] and in assay [8] was “inactive” each time. Also, the call in assay [2], in [9] and in assay [7] was inactive.

With `CCOc1cc(Oc2ccc(C(F)(F)F)cc2Cl)ccc1[N+](=O)[O-]`, the Potency result in assay [1], in [3], in [4], in [6] and in assay [8] was “inactive” throughout. The result in assay [2], in assay [9] and in [7] was inactive.

On to `CN(C)c1ccc(C(=O)c2ccc(N(C)C)cc2)cc1`, for which the Potency result in [1], in assay [3], in [4], in assay [5], in assay [6] and in [8] was “inactive” each time. Also, the call in assay [2], in [9] and in [7] was inactive.

For `C=CCc1ccc2c(c1)OCO2`, the Potency result in assay [1], in assay [3], in assay [4], in assay [5], in assay [6] and in [8] was “inactive” in each case. Further, the compound was called inactive in assay [2], in assay [9] and in assay [7].

With `CCN(N=O)C(N)=O`, the Potency entry in assay [1], in [3], in [4], in assay [5], in assay [6] and in assay [8] was “inactive” in each case. Moreover, the compound was called inactive in assay [2], in assay [9] and in assay [7].

On to `c1ccc(P(c2ccccc2)c2ccccc2)cc1`, for which the Potency entry in [1], in [3], in assay [10], in assay [4], in assay [5] and in assay [6] was “inactive” each time. Further, the Potency result in assay [8] is “inactive”. In addition, the compound was called inactive in assay [2] and in [7].

On to `N#Cc1cc(Br)c(O)c(Br)c1`, for which the result in assay [2], in assay [9] and in [7] was inactive. In addition, the Potency result in assay [10], in assay [4], in assay [6] and in [8] was “inactive” each time. Besides, the Potency in assay [5] was 27.3 µM (active) and 37.1 µM (active).

As for `CC(C)c1ccc(CO)cc1`, the Potency result in assay [1], in assay [10], in assay [4], in assay [5], in assay [6] and in assay [8] was “inactive” each time. Besides, the outcome in assay [2], in assay [9] and in [7] was inactive.

With `N[C@@H](Cc1ccc(N(CCCl)CCCl)cc1)C(=O)O`, the Potency result in assay [1], in assay [3] and in assay [6] was “inactive” in each case. Further, the compound was classed as inactive in [2], in assay [9] and in [7]. For the same compound, the Potency in assay [4] was 16.8 µM (active); in assay [5] it was 11.7 µM (active) and 13.3 µM (active).

For the compound `c1cc(OCC2CO2)ccc1Cc1ccc(OCC2CO2)cc1` (stereo not drawn), the Potency entry in [1], in assay [3], in assay [4], in assay [5] and in [6] was “inactive” each time. For the same compound, in assay [2], the outcome was inactive.

In the case of `NC(=S)Nc1ccccc1`, the Potency result in assay [1], in assay [3], in [4], in [6] and in assay [8] was “inactive” each time. The call in assay [2], in [9] and in [7] was inactive. In addition, the Potency in assay [5] was 31.1 µM (active) and inactive.

Take `CCOC(=S)S`: the Potency entry in [1], in assay [3] and in assay [10] was “inactive” each time. The result in assay [2], in [9] and in assay [7] was inactive. The Potency in assay [5] was 13.7 µM (active) and 16.3 µM (active).

For the compound `CCCCCCCCC(=O)NCc1ccc(O)c(OC)c1`, the Potency result in assay [1], in [3], in assay [4], in assay [5] and in [6] was “inactive” in each case. The outcome in assay [2] and in [7] was inactive.

Take `c1ccc(NNc2ccccc2)cc1`: the Potency result in [1], in [10], in [4], in [5], in assay [6] and in [8] was “inactive” throughout. Besides, the call in assay [2], in assay [9] and in [7] was inactive.

Consider `O=C(NC(=O)c1c(F)cccc1F)Nc1ccc(Cl)cc1`, for which the Potency entry in assay [1], in [3], in assay [10], in [4], in assay [5] and in [6] was “inactive” throughout. The Potency entry in assay [8] is “inactive”. Also, the outcome in [2] and in assay [7] was inactive.

As to `Oc1cc(Cl)ccc1Oc1ccc(Cl)cc1Cl`, the Potency in assay [1] is 7.08 µM (active) and 23.9 µM (active); in [3] it was 22.4 µM (active) and inactive; in assay [4] it was 31.4 µM (active) and 29.8 µM (active); in assay [5] it was 15.7 µM (active) and 23.7 µM (active); in assay [6], 15.8 µM (active). Moreover, the outcome in assay [2] and in assay [9] was inactive. The Potency result in assay [8] was “inactive”.

As to `CCCCCc1cc(O)cc(O)c1`, the call in [2] and in [9] was inactive. Besides, the Potency result in assay [3], in [4], in assay [5], in [6] and in assay [8] was “inactive” throughout.

Consider `Clc1nc(Cl)nc(Cl)n1`, for which the Potency entry in [1], in assay [3], in assay [4], in assay [5], in assay [6] and in assay [8] was “inactive” throughout. The compound was called inactive in assay [2], in [9] and in assay [7].

As for `CC(C)=CC1C(C(=O)OCc2coc(Cc3ccccc3)c2)C1(C)C` (stereo not drawn), the Potency result in assay [1], in assay [3], in [4] and in assay [6] was “inactive” in each case. Also, the outcome in assay [2], in assay [9] and in assay [7] was inactive. In assay [5], the Potency is 48.6 µM (active).

Consider `CCC(C)(c1ccc(O)cc1)c1ccc(O)cc1`, for which the Potency entry in assay [1], in assay [10], in assay [4], in assay [6] and in assay [8] was “inactive” each time. For the same compound, the result in [2], in assay [9] and in assay [7] was inactive. Also, in [5], the Potency is 54.4 µM (active).

Consider `C[C@]12CCC(=O)C[C@@H]1CC[C@@H]1[C@@H]2CC[C@]2(C)[C@@H](O)CC[C@@H]12`, for which the Potency result in assay [1], in assay [3], in assay [10], in [4] and in assay [6] was “inactive” each time. The compound was classed as inactive in [2] and in [9].

For the compound `Oc1cc(Cl)c(Cl)cc1Cl`, the Potency entry in [1], in [10], in [4], in [6] and in assay [8] was “inactive” each time. Also, the call in assay [2], in assay [9] and in [7] was inactive. Also, the Potency in assay [5] is 48.2 µM (active).

In the case of `CCC(=O)O[C@H]1CC[C@H]2[C@@H]3CCC4=CC(=O)CC[C@]4(C)[C@H]3CC[C@]12C`, the Potency in [1] was 43.6 µM (active) and inactive; in assay [5], 48.6 µM (active) and inactive. The call in [2], in [9] and in assay [7] was inactive. Further, the Potency entry in assay [3], in assay [4] and in assay [6] was “inactive” each time.

Turning to `O=C(O)C(F)(F)C(F)(F)C(F)(F)C(F)(F)C(F)(F)C(F)(F)C(F)(F)F`, the result in assay [2], in assay [9] and in assay [7] was inactive. Moreover, the Potency entry in [10], in assay [4], in assay [5], in [6] and in assay [8] was “inactive” each time.
